BRCT PPI red: qHTS Assay for Inhibitors of BRCT-Phosphoprotein Interaction (Red Fluorophore). 0.03% of 75,000 active. Potency, µM (titrated, usually from 76.9 µM), usual class: inhibitors. AID 892, 2007. BRCT-phosphopeptide binding, red fluorescence polarization
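Fluorescence polarization: 100 nM His-tagged BRCA1 BRCT with 100 nM TAMRA-labelled phospho-BACH1 decapeptide, phosphate buffer pH 7.3 with 150 mM NaCl, DTT, 0.01% Tween 20; 12 min RT. Binding inhibition seen as FP decrease.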
YjeE inh: qHTS Assay for Inhibitors of YjeE. 0.05% of 71,000 active. Potency, µM. purified YjeE enzyme, qHTS inhibition assay. tRNA threonylcarbamoyladenosine biosynthesis protein TsaE (Escherichia coli (strain …. AID 605, 2007
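Fluorescence polarization of a BODIPY Texas Red–ADP probe (2 uM) bound to purified YjeE (10 uM) was read after 15 min room-temperature incubation with compounds. Loss of polarization marks inhibitors; ADP serves as titrated control.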
ALOX15 inhib: qHTS Assay for Inhibitors of 15-hLO (15-human lipoxygenase). Polyunsaturated fatty acid lipoxygenase ALOX15 (Homo sapiens), P16050. purified 15hLO-1, xylenol orange hydroperoxide absorbance. Potency, µM (top dose mostly 57.1 µM), actives largely listed as inhibitors. 1.4% of 74,000 active. AID 887, 2007; note: nearly all actives have a fitted effect of over 55% in size
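Inhibition is scored from a chromogenic endpoint. After 15 min enzyme-compound contact, arachidonic acid (50 uM final) reacts 6 min with 40 nM 15hLO-1 at room temperature, then Fe-XO reagent is added for 30 min and absorbance ratio recorded.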
Pol III holo inh: qHTS Assay for Inhibitors of DNA Polymerase III Holoenzyme System | reconstituted DNA polymerase III holoenzyme replication, biochemical | Potency, µM (highest dose often 57.1 µM) | 0.25% of 71,000 active | AID 603, 2007
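Reconstituted *E. coli* holoenzyme (0.35 nM Pol III, 1 nM beta, 154 nM SSB, 2 nM primase) was preincubated with compound for 15 min at RT. Synthesis on 1.4 nM ssM13Gori ran 35 min, then was stopped with PicoGreen/EDTA and read as dsDNA fluorescence.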
Tau filament bind: qHTS Assay for Tau Filament Binding; recombinant tau filaments, thioflavin S fluorescence, 15 h; filaments grown with octadecylsulfate alongside compound; 2% of 71,000 active; Microtubule-associated protein tau (Homo sapiens), P10636; Potency, µM (titrated, usually from 57.1 µM);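 note: actives lower thioflavin S fluorescence by blocking filaments or displacing dye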
Target sequence (P10636 whole entry, looked up): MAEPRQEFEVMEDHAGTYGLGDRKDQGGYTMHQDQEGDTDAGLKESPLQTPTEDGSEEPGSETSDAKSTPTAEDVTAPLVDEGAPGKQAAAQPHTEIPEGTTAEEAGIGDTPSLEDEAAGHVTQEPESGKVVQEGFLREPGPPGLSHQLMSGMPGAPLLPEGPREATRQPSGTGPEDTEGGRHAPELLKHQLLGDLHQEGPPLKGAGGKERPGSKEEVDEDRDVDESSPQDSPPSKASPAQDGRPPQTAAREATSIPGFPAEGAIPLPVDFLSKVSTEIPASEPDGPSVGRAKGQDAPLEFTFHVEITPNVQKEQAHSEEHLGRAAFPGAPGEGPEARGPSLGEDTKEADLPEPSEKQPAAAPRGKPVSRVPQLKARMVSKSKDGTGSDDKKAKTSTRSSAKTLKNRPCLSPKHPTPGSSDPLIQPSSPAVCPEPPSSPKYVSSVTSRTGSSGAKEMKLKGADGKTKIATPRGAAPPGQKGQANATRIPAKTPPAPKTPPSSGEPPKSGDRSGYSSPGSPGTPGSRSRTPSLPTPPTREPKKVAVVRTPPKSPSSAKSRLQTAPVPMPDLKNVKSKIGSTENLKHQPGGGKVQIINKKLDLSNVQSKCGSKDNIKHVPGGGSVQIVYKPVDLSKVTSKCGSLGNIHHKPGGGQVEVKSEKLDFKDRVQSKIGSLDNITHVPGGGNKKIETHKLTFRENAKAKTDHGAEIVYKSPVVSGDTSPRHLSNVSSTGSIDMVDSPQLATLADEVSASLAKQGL
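His-tagged recombinant human tau (exons 2, 3 and 10 included), 1 uM, was induced to fibrillize by 30 uM sodium octadecylsulfate with compound present. After 15 h at 37 C, thioflavine S fluorescence (ex 450, em 510 nm) was read.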
BRCT PPI green: qHTS Assay for Inhibitors of BRCT-Phosphoprotein Interaction (Green Fluorophore). AID 875, 2007. 0.05% of 75,000 active. Potency, µM (top dose mostly 76.9 µM), most hits filed as inhibitors. BRCA1 BRCT-phosphopeptide binding, green fluorescence polarization. Breast cancer type 1 susceptibility protein (Homo sapiens), P38398
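Fluorescence polarization: His-tagged BRCT (~35 kDa BRCA1 C-terminus, 250 nM) bound to 100 nM fluorescein-labeled phosphorylated 10-aa BACH1 peptide, pH 7.3 phosphate buffer with DTT and Tween 20. Compounds incubated 12 min at room temperature; inhibition read as lowered polarization.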
Numbers stand for hits; i = inactive; ? = inconclusive; nt = no result given; ! = not active in a repeat; [ ] = dose if it differs, or a comment. Most compounds without a hit are left out; they make up all but 3.1% or so of the library. Calls come from the whole dose curve; as a rule, active = well fitted curve in the direction sought with a large enough effect; inconclusive = small, poorly fitted or top-dose-only effect, or another doubt; inactive = no such curve, though single readings can be large; an effect the other way counts as inactive or inconclusive.

SMILES	BRCT PPI red	YjeE inh	ALOX15 inhib	Pol III holo inh	Tau filament bind	BRCT PPI green
N#C/C(=C\c1ccc(O)c(O)c1)C(=O)NCCCc1ccccc1	i	i	2.5µM	i	i	i
CCc1nc2scc(-c3ccccc3)c2c(=O)n1N	i	i	20µM	i	i	i
N[C@@H](Cc1c[nH]c2ccccc12)C(=O)NCC(=O)O	nt	i	nt	i	?	nt
COc1ccc(OC2C=CC(C#Cc3ccc(Br)cc3)OC2CO)c(C(C)(C)C)c1 (stereo not drawn)	i[15.4 µM]	nt	i[11.4 µM]	nt	nt	i[15.4 µM]
COc1ccc2[nH]c3c(=O)n(CCCCC(=O)N4CCC(C(N)=O)CC4)c(=S)[nH]c3c2c1	i	i	i	?	i	i
CN1C[C@H](C(=O)N[C@]2(C)O[C@@]3(O)[C@H]4CCCN4C(=O)[C@@H](Cc4ccccc4)N3C2=O)C[C@H]2c3cccc4[nH]cc(c34)C[C@@H]21	nt	i	nt	i	i	nt
Cn1nc(C(=O)Nc2sccc2C(N)=O)ccc1=O	i	i	i	i	25µM	i
CC(=O)N(C)c1nc(-c2ccc(Cl)cc2)cs1	i	i	i	i	i	i
O=C1Cc2c([nH]c3ccc(Br)cc23)-c2ccccc2N1	i	i	i	i	32µM!	i
N#C/C(=C(/N)Sc1ccc(N)cc1)c1ccccc1C(F)(F)F	i	nt	?	nt	nt	i
COc1ccc(C(=O)c2oc3ccccc3c2N)cc1	i	i	i	i	13µM	i
Cc1cc(C(=O)CSc2nnc(-c3cccs3)o2)c(C)n1-c1ccccc1	i	i	20µM	i	i	i
Cc1sc2nc3ccc(N4CCCCC4)nn3c(=O)c2c1C	i	i	i	i	i	i
Cc1csc(SCC(=O)c2ccc(S(=O)(=O)N3CCOCC3)cc2)n1	i	i	20µM	i	i	i
CCCCCCOC(=O)C(C#N)c1nc2ccccc2nc1N1CCOCC1 (stereo not drawn)	i	i	i	i	2.5µM	i
C[C@@]12CCC(=O)C=C1C=CC1C2CC[C@]2(C)C1CC[C@@]21CCC(=O)O1 (stereo partly drawn)	i	nt	i	nt	nt	i[3.08 µM]
Cc1ccc2c(c1)C(=O)[C@@]1(O)CCN(c3ccccc3)C1=N2	i	i	i	i	25µM	i
CC(=O)c1c(C)nc(-c2ccc(Cl)cc2)nc1N=CN(C)C	i	i	i	i	25µM	i
CN(C)Cc1ccccc1-c1cncnc1NCc1cccnc1	i	i	i	i	i	i
CCC(=O)Nc1ccc(Nc2ccccc2)cc1	i	i	i	i	?	i
CCOCCCn1c(C)nc2c(c1=O)c1nc3ccccc3nc1n2CCC1=CCCCC1	i	i	25µM	i	1.6µM	i
Cc1ccc(-c2cc(-c3ccc4c(c3)OCO4)c(C#N)c(N)n2)o1	i	i	10µM	i	13µM	i
CC1(C)C(=O)C=C[C@]2(C)C1CC(=O)[C@]1(C)C2CC[C@@]2(C)C(c3ccoc3)OC(=O)C3O[C@@]321 (stereo partly drawn)	i	nt	i	nt	nt	i[3.08 µM]
CC(Oc1ccc(Br)cc1)C(=O)NCc1cccnc1 (stereo not drawn)	i	nt	i	nt	nt	i
CCCCCCCCCCC(C)(C)C(=O)Nc1c(OC)cc(OC)cc1OC	i	nt	?	nt	nt	i
CCCCNc1nc(C)nc2c1nc(-c1ccccc1)n2CCN1CCCCC1	i	i	13µM	i	i	i
N#C/C(=C\c1ccc(O)c(O)c1)C(=O)c1ccc(O)c(O)c1	i	i	4µM	?	i	i
O=C(NC1CCN(Cc2ccccc2)C1)c1ccc(Cc2nc3ccccc3[nH]2)cc1 (stereo not drawn)	i	nt	i	nt	nt	i
Nc1nc2c(s1)CCc1c-2cnn1-c1ccccc1	i	i	2.5µM	?	20µM	i

From PubChem
